Calls of active or inactive are those of the source.
Assays:
[1] = test system: PRMT1 (protein arginine N-methyltransferase 1); experiment: PRMT1 binders on small-molecule microarrays, primary screen, biochemical, small-molecule microarray, 635 nm fluorescence (AID 1088); details: small-molecule microarray binding, higher = more signal;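 also: binding of Prmt1 protein to compounds spotted on small-molecule microarray slides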
[2] = yeast growth modulation, basal conditions, primary screen, YJM789 clinical isolate, OD600, 24 h (AID 1089);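 also: growth of clinical yeast isolate S. cerevisiae YJM 789 seeded 1000 cells per well; test concentration not given here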; details: S. cerevisiae YJM789 growth, higher = more signal, called active from +8 up or from −8 down
[3] = fission yeast growth modulation, primary screen, strain 972, OD600, 24 h, no modulator (AID 1090);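 also: basal condition with compound alone and no growth modifier present; test concentration not given here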; details: S. pombe 972 growth, higher = more signal, called active from +8 up or from −8 down
[4] = S. cerevisiae growth modulation with rapamycin, primary screen, strain BY4716, OD600, 96 h (AID 1091); details: higher = more signal, called active from +8 up or from −8 down; also: test concentration not given here
[5] = biological target: Torsin-1A-interacting protein 2 (Homo sapiens) (UniProt Q8NFQ8); experiment: LULL1 binders on small-molecule microarray, primary screen, cell lysate, human LULL1 lysate, 635/667 nm fluorescence (AID 1092); details: hLULL1 lysate binding, 635 nm fluorescence, higher = more signal;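 also: probe is lysate of COS7 cells overexpressing human LULL1; score merges per-feature 667 nm fluorescence with signal-to-noise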
[6] = E. coli growth modulation, two-sided OD650, primary screen, E. coli filamentation project, strain DRC41, 24 h (AID 1093); details: OD650, 24 h, higher = more signal, called active from +8 up or from −8 down;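 also: MC1000 strain lacking acrAB efflux and sulA so SOS filamentation is blocked; test concentration not given here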
[7] = small-molecule microarray binders of probe aLefty2, primary screen, biochemical, biotinylated probe, 635/667 nm fluorescence (AID 1094); details: higher = more signal;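 also: score merges spot fluorescence near 667 nm with spot signal-to-noise ratio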
[8] = test system: Noggin (protein binding on small-molecule microarray); experiment: Noggin binders on small-molecule microarray, primary screen, biochemical, 635/667 nm fluorescence (AID 1095); details: 635 nm fluorescence, higher = more signal;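 also: score merges 667 nm feature fluorescence with signal to noise over triplicate slides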
[9] = biological target: Neurogenic locus notch homolog protein 3 (Homo sapiens) (UniProt Q9UM47); experiment: NOTCH3 binders on small-molecule microarray, primary screen, biochemical, 635/667 nm fluorescence (AID 1096); details: NOTCH3 binding, 635 nm fluorescence, higher = more signal
[10] = small-molecule microarray binders of probe aEGFR, primary screen, biochemical, biotinylated probe, 635/667 nm fluorescence (AID 1097); details: higher = more signal;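 also: probe is a biotinylated anti-EGFR antibody binding compounds printed on slides; score combines fluorescence near 667 nm and signal to noise of each spot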
[11] = test system: Plasmodium falciparum Sir2 (PF13_0152, Sir2A); experiment: pfSir2 binders on small-molecule microarrays, primary screen, biochemical, small-molecule microarray, 635 nm fluorescence (AID 1098); details: small-molecule microarray binding, fluorescence 635 nm; higher = more signal;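 also: score merges spot fluorescence intensity with its signal-to-noise ratio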
[12] = small-molecule microarray binders of probe aDKK1, primary screen, biochemical, biotinylated probe, 635/667 nm fluorescence (AID 1099); details: higher = more signal;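 also: score merges 667nm spot fluorescence with signal to noise across triplicate slides; reference of the scale not given here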
[13] = small-molecule microarray binders of probe aCHRDL2, primary screen, biochemical, biotinylated probe, 635/667 nm fluorescence (AID 1100); details: higher = more signal
[14] = splicing luciferase reporter signal modulators, primary screen, spliceosome inhibition project, cell-based, HEK293, splice +/- reporter (AID 1101); details: luminescence, 24 h, higher = more signal, called active from +8 up or from −8 down;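 also: HEK293 cells carrying a splicing-competent luciferase reporter gene; test concentration not given here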
[15] = biological target: Fibroblast growth factor 10 (Homo sapiens) (UniProt O15520); experiment: FGF10 binders on small-molecule microarrays, primary screen, biochemical, small-molecule microarray, 635 nm fluorescence (AID 1102); details: FGF10 binding, fluorescence 635 nm, higher = more signal
[16] = test system: glycogen synthase kinase-3 (GSK3A per assay name; protocol says GSK3B); experiment: GSK3 binders on small-molecule microarrays, primary screen, biochemical, small-molecule microarray, 635 nm fluorescence, GSK3A (AID 1103); details: small-molecule microarray binding, fluorescence 635 nm; higher = more signal; also: the record names both GSK3A and GSK3B
[17] = biological target: Epidermal growth factor receptor (Homo sapiens) (UniProt P00533); experiment: EGFR binders on small-molecule microarrays, primary screen, biochemical, small-molecule microarray, 635 nm fluorescence (AID 1104); details: EGFR binding, higher = more signal;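 also: score merges 667 nm emission intensity with spot signal to noise over triplicate slides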
[18] = biological target: Follistatin-related protein 3 (Homo sapiens) (UniProt O95633); experiment: FSTL3 binders on small-molecule microarrays, primary screen, biochemical, small-molecule microarray, 635 nm fluorescence (AID 1105); details: FSTL3 binding, higher = more signal;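 also: score merges emission near 667 nm and signal to noise per printed spot across three slides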
[19] = biological target: Dickkopf-related protein 1 (Homo sapiens) (UniProt O94907); experiment: DKK1 binders on small-molecule microarrays, primary screen, biochemical, small-molecule microarray, 635 nm fluorescence scan (AID 1106); details: DKK1 binding, higher = more signal;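 also: score merges emission near 667 nm with signal to noise over three replicate slides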
[20] = test system: Inhibin beta A chain (activin A); experiment: INHBA (activin A) binders on microarrays, primary screen, biochemical, small-molecule microarray, 635 nm fluorescence scan (AID 1107); details: small-molecule microarray binding, higher = more signal;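 also: mouse activin A protein probed at 4.33 µg/mL on printed slides; score merges bound-protein fluorescence near 667 nm with spot signal-to-noise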

Fibroblast growth factor 10 (Homo sapiens), sequence (O15520 whole entry, looked up): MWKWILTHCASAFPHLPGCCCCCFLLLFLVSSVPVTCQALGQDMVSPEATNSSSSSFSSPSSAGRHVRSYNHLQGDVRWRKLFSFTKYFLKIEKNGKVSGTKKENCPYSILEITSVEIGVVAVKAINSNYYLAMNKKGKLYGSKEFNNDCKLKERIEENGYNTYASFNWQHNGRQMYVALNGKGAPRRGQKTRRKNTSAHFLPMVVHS
Neurogenic locus notch homolog protein 3 (Homo sapiens), sequence (Q9UM47 whole entry, looked up): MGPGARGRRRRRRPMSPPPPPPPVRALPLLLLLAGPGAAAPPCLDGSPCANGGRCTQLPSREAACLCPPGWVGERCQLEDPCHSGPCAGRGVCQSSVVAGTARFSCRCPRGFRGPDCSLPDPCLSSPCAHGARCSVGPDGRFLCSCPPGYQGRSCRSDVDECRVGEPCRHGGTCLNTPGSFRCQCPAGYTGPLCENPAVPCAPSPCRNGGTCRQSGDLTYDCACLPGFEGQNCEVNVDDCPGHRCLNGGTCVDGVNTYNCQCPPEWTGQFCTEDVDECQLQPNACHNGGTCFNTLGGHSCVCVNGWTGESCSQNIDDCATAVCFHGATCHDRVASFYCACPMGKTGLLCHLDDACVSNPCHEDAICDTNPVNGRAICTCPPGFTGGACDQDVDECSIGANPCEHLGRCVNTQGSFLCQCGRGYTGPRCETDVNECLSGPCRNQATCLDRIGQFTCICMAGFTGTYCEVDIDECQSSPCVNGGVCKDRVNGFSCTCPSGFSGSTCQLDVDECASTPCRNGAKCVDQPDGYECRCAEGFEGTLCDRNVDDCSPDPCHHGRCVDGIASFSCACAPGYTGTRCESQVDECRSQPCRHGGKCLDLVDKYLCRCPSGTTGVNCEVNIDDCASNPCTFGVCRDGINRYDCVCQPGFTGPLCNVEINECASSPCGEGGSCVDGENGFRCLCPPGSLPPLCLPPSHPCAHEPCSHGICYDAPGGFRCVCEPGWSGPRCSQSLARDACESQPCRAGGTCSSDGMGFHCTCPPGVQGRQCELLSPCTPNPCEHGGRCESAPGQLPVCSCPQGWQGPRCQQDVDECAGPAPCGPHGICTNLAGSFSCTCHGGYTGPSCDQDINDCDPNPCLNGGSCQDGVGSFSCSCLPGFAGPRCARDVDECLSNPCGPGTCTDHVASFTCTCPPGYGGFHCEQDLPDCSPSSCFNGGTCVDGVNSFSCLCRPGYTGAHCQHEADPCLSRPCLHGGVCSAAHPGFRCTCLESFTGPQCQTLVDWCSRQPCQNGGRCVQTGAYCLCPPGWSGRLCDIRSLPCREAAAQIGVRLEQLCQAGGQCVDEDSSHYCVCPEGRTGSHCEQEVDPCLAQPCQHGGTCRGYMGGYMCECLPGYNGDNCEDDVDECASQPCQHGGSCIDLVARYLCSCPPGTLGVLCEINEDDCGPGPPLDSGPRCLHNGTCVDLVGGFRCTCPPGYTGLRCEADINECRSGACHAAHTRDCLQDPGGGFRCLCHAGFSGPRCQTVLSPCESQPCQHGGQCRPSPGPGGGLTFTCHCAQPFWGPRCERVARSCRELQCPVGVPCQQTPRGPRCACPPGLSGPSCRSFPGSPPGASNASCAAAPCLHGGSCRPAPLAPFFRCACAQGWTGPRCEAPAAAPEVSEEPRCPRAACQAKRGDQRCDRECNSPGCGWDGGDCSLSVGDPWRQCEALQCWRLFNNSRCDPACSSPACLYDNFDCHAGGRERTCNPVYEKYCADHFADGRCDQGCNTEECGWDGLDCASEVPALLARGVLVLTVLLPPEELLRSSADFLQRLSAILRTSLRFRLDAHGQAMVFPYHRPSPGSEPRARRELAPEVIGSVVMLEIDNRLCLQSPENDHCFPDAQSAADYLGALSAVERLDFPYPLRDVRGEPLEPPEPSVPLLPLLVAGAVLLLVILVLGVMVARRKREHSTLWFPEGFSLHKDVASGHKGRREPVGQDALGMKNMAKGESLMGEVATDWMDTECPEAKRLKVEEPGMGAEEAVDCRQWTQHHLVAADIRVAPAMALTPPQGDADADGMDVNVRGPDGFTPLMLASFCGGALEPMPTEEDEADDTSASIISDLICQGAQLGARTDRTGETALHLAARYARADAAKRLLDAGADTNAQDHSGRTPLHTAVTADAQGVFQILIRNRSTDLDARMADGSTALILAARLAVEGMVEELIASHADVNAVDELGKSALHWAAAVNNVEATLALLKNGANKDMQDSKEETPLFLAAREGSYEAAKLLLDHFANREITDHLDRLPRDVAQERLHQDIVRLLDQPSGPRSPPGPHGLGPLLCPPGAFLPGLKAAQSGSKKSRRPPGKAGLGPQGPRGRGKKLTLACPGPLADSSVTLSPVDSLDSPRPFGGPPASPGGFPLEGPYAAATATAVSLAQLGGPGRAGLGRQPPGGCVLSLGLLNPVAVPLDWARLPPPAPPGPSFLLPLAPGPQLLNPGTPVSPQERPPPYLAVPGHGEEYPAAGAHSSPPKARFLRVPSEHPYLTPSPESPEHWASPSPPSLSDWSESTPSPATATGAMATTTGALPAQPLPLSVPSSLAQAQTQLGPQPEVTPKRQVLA
Follistatin-related protein 3 (Homo sapiens), sequence (O95633 whole entry, looked up): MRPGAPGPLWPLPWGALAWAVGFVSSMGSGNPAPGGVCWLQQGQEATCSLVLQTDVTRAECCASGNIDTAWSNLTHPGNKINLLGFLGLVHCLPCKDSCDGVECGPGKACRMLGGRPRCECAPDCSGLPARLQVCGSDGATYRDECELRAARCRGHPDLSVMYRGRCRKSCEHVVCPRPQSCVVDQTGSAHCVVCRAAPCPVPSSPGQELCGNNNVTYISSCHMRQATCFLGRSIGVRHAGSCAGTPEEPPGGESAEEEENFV
Epidermal growth factor receptor (Homo sapiens), sequence (P00533 whole entry, looked up): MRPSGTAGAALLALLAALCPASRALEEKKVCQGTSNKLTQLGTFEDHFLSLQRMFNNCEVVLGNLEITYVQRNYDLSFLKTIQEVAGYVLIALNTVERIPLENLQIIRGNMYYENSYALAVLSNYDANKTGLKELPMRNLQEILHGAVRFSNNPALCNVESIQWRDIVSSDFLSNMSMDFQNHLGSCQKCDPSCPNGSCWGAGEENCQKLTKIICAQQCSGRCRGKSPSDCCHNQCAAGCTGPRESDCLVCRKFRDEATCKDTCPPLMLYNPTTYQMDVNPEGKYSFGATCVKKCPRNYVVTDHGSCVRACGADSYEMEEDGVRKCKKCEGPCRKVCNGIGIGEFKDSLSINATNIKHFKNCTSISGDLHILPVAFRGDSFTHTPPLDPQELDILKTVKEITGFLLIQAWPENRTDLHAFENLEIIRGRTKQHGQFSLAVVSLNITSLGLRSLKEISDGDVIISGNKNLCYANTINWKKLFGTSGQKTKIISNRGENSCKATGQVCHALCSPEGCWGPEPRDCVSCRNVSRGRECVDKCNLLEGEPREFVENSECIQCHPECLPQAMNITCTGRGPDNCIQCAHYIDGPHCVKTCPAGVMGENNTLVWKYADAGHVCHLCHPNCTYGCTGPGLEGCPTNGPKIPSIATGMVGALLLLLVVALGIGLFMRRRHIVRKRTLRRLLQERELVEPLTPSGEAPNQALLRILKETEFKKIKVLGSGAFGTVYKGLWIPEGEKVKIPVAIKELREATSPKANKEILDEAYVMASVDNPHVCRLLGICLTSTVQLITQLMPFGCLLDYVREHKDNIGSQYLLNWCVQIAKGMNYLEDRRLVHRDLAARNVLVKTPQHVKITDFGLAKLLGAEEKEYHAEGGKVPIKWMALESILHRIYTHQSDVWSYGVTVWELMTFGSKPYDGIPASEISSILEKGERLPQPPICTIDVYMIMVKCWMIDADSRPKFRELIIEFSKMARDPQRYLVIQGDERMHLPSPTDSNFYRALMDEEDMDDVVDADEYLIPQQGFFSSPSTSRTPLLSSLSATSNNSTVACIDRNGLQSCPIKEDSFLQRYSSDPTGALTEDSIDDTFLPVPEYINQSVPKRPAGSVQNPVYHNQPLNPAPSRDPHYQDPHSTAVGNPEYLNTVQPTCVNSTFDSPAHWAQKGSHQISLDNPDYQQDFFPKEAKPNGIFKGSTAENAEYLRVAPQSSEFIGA
Dickkopf-related protein 1 (Homo sapiens), sequence (O94907 whole entry, looked up): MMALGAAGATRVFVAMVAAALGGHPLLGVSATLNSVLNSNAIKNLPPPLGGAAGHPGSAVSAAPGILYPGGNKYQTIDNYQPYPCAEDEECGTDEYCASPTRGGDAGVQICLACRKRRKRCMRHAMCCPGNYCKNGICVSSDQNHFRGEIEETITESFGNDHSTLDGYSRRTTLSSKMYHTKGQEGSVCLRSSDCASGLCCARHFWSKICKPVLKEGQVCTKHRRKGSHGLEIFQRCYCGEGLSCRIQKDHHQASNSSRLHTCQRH
Torsin-1A-interacting protein 2 (Homo sapiens), sequence (Q8NFQ8 whole entry, looked up): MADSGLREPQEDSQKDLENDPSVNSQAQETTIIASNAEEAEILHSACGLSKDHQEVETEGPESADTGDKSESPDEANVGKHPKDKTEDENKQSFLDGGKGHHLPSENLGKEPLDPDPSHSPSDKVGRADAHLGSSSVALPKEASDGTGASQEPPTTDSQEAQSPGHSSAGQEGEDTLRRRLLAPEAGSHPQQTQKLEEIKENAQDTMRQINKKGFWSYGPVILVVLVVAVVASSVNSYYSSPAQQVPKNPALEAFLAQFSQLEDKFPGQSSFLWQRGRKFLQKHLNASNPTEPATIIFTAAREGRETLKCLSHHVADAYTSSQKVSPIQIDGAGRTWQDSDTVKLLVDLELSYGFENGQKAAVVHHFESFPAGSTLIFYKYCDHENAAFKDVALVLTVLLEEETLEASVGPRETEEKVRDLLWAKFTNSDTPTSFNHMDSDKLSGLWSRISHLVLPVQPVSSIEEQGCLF

Compound	composite z-score [1]	z-score [2]	z-score [3]	z-score [4]	composite z-score [5]	z-score [6]	composite z-score [7]	composite z-score [8]	composite z-score [9]	composite z-score [10]	composite z-score [11]	composite z-score [12]	composite z-score [13]	z-score [14]	composite z-score [15]	composite z-score [16]	composite z-score [17]	composite z-score [18]	composite z-score [19]	composite z-score [20]
COC(=O)[C@@]1(Cc2ccccc2)[C@H]2c3cc(C(=O)N(C)C)n(Cc4c(CO)[nH]cc(C)c4=O)c3C[C@H]2CN1C(=O)c1ccccc1	0.0795	0.469 (inactive)	1.51 (inactive)	0.0018 (inactive)	3.13	-0.633 (inactive)	0.163	-0.38	0.447	0.0288	0.42	0.183	0.528	1.06 (inactive)	0.422	-0.0088	-0.0555	-0.237	-0.296	1.1
CCCCC(O)C1C=CC2C(=O)N(c3ccccc3)C(=O)C2N1Nc1ccc(C(C)C)cc1 (stereo not given)	1.37	0.603 (inactive)	-0.582 (inactive)	0.0624 (inactive)	3.01	-1.32 (inactive)	-0.122	0.49	1.03	-0.067	0.562	-0.109	0.214	-0.479 (inactive)	1.05	1.26	0.341	1.04	0.223	0.63
CCC(CC)C(O)C1C=CC2C(=O)N(c3ccccc3)C(=O)C2N1Nc1ccc(C(C)C)cc1 (stereo not given)	1.43	0.727 (inactive)	0.065 (inactive)	1.23 (inactive)	3.12	-0.63 (inactive)	0.0659	0.152	1.03	0.118	1.23	0.789	0.948	-0.0169 (inactive)	0.663	1.17	0.0407	0.932	-0.0563	0.916
C=CCOC(=O)[C@H]1[C@@H]2C(=O)O[C@@H](c3ccccc3)[C@@H](c3ccccc3)N2[C@@H](c2ccc(OCCOC(=O)[C@H]3C[C@H]4C(=O)N[C@@H](CC(C)C)C(=O)N4[C@H]3c3cccc(OCCO)c3)cc2)[C@]12C(=O)Nc1ccc(I)cc12	1.48	0.219 (inactive)	0.46 (inactive)	2.8 (inactive)	2.76	-0.266 (inactive)	-0.0416	0.972	0.97	0.0436	1.36	-0.122	0.18	0.642 (inactive)	1.33	1.31	1.21	0.919	0.963	0.535
CC1CC/C=C\[C@H]2OC34C=CCN(C(C)C)C(=O)[C@H]3N(CCCCCCO)C(=O)[C@@H]4C2C(=O)O1 (stereo not given in full)	-1.25	-1.39 (inactive)	-0.482 (inactive)	-1.27 (inactive)	-1.42	2.5 (inactive)	-0.136	-0.705	-0.514	-0.237	0.733	-0.242	0.417	-0.935 (inactive)	-1.16	-1.22	-0.755	-0.931	-1.24	0.25

Source: PubChem BioAssay
